# Source: PubChem
# This is a sample that favours compounds with a hit; in the whole collection about 7.4% have one here.
# Rab9 promoter act = activates the Rab9 promoter; Potency, µM (highest dose often 9.22 µM), inactives show at the highest dose activation, negative = inhibition, usual class: activators; Huh7 Rab9 promoter-luciferase reporter, luminescence, 24 h; 320,000 tested, 2.8% active; also: % of control where 0% means no effect; nearly all actives have a fitted effect of over 60% in size
#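 Using Huh7 cells stably transfected with Rab9 promoter–luciferase, compounds were incubated 24 h at 37 °C, 5% CO2; luciferase luminescence was read 10 min after reagent addition.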
# ELG1 genotoxic = genotoxicity induction in ELG1-luciferase HEK293T cells; Potency, µM (doses to about 46 µM), without a hit: at the top dose activity change, positive = activation, most hits filed as activators; 330,000 tested, 1.3% active; HEK293T ELG1-luciferase reporter, luminescence, 16 h; AID 504466; also: % of control where 0% means no effect; nearly all actives have a fitted effect of over 60% in size
#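 Step 1: seed 2,000 HEK293T ELG1-luciferase cells per well. Step 2: add compound or DMSO, incubate 16 hr at 37 °C. Step 3: ONE-Glo, 30 min at room temperature, read luminescence.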
# FLuc counter = firefly luciferase modulation, counter-screen for miR-21 project; P08659; purified FLuc, Km substrates, luminescence inhibition; Potency, µM (titrated, usually from 57.5 µM), for the others: at the top dose activity change, negative = inhibition, actives largely listed as inhibitors; 360,000 tested, 6.9% active; AID 588342;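 also: plate controls were vehicle for no effect and reference inhibitor for full effect; nearly all actives have a fitted effect of over 55% in size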
# Target sequence (P08659 whole entry, looked up): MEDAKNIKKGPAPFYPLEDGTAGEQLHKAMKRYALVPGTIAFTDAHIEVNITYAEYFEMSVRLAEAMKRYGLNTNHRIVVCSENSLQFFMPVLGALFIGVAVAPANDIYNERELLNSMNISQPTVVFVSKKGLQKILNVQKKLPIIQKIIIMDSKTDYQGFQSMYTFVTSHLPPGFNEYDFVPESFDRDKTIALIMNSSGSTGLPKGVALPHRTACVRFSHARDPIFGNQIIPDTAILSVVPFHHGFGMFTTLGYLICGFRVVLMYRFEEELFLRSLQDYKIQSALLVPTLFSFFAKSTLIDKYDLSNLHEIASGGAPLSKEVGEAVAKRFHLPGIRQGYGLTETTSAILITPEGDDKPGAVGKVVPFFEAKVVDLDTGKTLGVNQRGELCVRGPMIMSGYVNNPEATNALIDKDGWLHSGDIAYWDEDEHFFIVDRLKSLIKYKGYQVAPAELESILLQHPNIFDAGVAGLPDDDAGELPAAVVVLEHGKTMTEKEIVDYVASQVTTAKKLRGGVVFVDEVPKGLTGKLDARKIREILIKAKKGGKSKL
#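 Purified P. pyralis luciferase, 10 nM final, with Km-level 10 uM D-luciferin and 10 uM ATP in 50 mM Tris acetate pH 7.5, 10 mM Mg acetate, 0.01% Tween-20, 0.05% BSA; 6-point qHTS titration about 60 µM downward; luminescence read.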
# NPC1 promoter act = NPC1 promoter activation; Huh7 NPC1 promoter luciferase reporter, 24 h; Potency, µM (highest dose often 9.22 µM), for inactives: at the highest dose activation, actives largely listed as activators; 320,000 tested, 2.4% active; also: % of control where 0% means no effect; nearly all actives have a fitted effect of over 60% in size
#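 Huh7 reporter cells (NPC1 promoter driving luciferase) are dosed with compound for 24 h at 37 °C, 5% CO2; luciferase detection reagent is then added and luminescence measured after 10 min at ambient temperature.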
# SMN2 splice up = enhancers of SMN2 splice variant expression. HEK293 SMN2-luciferase splicing reporter, luminescence, 30-36 h. Potency, µM (top dose mostly 46.1 µM), for the others: top-dose activity change, positive = activation, hits mostly activators. 210,000 tested, 2.8% active. AID 1458; also: % of control where 0% means no effect; nearly all actives have a fitted effect of over 55% in size
#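 qHTS luciferase splicing reporter: luminescence rises when SMN2 exon 7 is included in transfected HEK293 cells. Compound exposure lasted 30-36 h at 37C, with 4.5 mM final sodium butyrate as control, followed by a ONE-Glo read.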
# * marks the source's active call; other numbers are inactive results; ? = inconclusive; nt = no result given; [ ] = dose if it differs, or a comment. Calls follow the shape of the dose curve; as a rule, active = well fitted curve in the direction sought with a large enough effect; inconclusive = small, poorly fitted or top-dose-only effect, or another doubt; inactive = no such curve, though single readings can be large; an effect the other way counts as inactive or inconclusive. Potency is read from the fitted curve at half-maximal effect.
SMILES,Rab9 promoter act,ELG1 genotoxic,FLuc counter,NPC1 promoter act,SMN2 splice up
O=C(COc1ccccc1F)Nc1ccc2c(c1)OCCO2,3.2µM*,10µM*,6.7µM*,1.8µM*,nt
CCCCOc1ccc(C2C(=O)N(C3CCCCC3)CC(=O)N2CCCC)cc1 (stereo not drawn),nt,nt,4%,nt,nt
COc1ccc(-c2noc(CCc3ccccc3)n2)cc1,?,?,15µM*,?,23%
COc1ccc(-c2nnc(-c3ccc(C)cc3)o2)cc1,?,?,1.9µM*,1.6µM*,nt
COc1ccc(-c2nnc(SCC(=O)Nc3cccc(C)c3)s2)cc1,nt,nt,-7%,nt,nt
NC(=O)c1c(NC(=O)c2cccnc2Cl)sc2c1CCCC2,0%,8%,19µM*,-2%,3%
Cc1ccc(NC(=S)NC2CCCC2)cc1C,?,6%,?,10%,?
O=[N+]([O-])c1cccc(-c2nc(-c3ccccc3)no2)c1,4µM*,?,1.3µM*,6.3µM*,nt
CCN1C(=S)SC(=O)C1=C1C=C(C)OC(C)=C1,?,13%,?,?,1%
COc1ccccc1/C=N/Nc1nccnc1Cl,?,18µM*,12µM*,27%,-21%
c1ccc(CN=C2NN=C(c3ccccc3)CS2)cc1,4.5µM*,6%,19µM*,?,?
COc1cc(C)c(Cl)cc1S(=O)(=O)NCCc1c(C)[nH]c2ccccc12,nt,nt,-1%,nt,-8%
CCn1c(=O)c2cc(C(=O)N(CCCOC(C)C)Cc3ccco3)sc2c2ccccc21,nt,nt,-13%,nt,-7%
COc1cccc2cc(-c3ccnc(=S)[nH]3)oc12,4%,3%,-18%,5%,11µM*
CC(=O)N[C@H](Cc1c[nH]c2ccccc12)C(=O)O,nt,nt,nt,nt,-12%[9.22 µM]
COC(=O)C(Cc1ccc(OC(=O)c2ccccc2Cl)cc1)N1Cc2ccccc2C1=O (stereo not drawn),4µM*,15%,?,?,28%
CC(=O)Oc1ccc2nc(/C=C/c3ccccc3)oc(=O)c2c1,4%,3%,1.1µM*,-5%,nt
Cc1ccc(-c2csc(-c3c[nH]c4ccccc34)n2)c(C)c1,6%,2%,?,?,21%
COC(=O)c1ccc(-n2c(C)cc(C(=O)CSc3cccc[n+]3[O-])c2C)cc1,-1%,-3%,?,1%,8%
C=CCN=c1scc(C)n1/N=C/c1ccc(O)c(O)c1,1%,?,27µM*,-3%,16µM*
O=C(O)CNC(=O)/C=C/c1ccc(Cl)cc1Cl,6%,-6%,24µM*,-3%,-5%
Cc1cc(C(=O)COC(=O)c2ccc3c(c2)OCO3)c(C)n1Cc1cccs1,4µM*,23µM*,2.7µM*,3.5µM*,19%
CCc1c(C)sc(NC(=O)c2noc(C)c2[N+](=O)[O-])c1C#N,3%,3%,11µM*,-2%,-25%
O=C(Nc1nc(-c2ccco2)c(-c2ccco2)s1)c1cnccn1,-1%,-6%,-4%,-11%,nt
Nc1c(-c2ccc(Cl)cc2)cnn1-c1cc(C(F)(F)F)cc(C(F)(F)F)c1,-2%,4%,-2%,1%,nt
SMILES,Rab9 promoter act,ELG1 genotoxic,FLuc counter,NPC1 promoter act,SMN2 splice up
Cc1ccc(Cn2c(C(=O)NCc3ccccc3Cl)cc3sccc32)cc1,nt,nt,-9%,nt,3%
CSc1nnc2c3ccccc3n(Cc3ccccc3)c2n1,-6%,1%,2%,1%,-7%
c1ccc(-c2cc(-c3ccccc3)on2)cc1,1.4µM*,5.8µM*,0.76µM*,1.4µM*,nt
COc1ccccc1N=NC1C(=O)N(C(N)=S)N=C1C (stereo not drawn),1%,-5%,?,-1%,nt
O=C(NCc1nc2ccccc2n1Cc1ccccc1Cl)c1ccccc1,nt,nt,-3%,nt,5%
CS/C(N)=N/N=C/c1cc(Br)cc(Br)c1O,2%,3%,27µM*,-1%,nt
Cc1cc(C)c(C#N)c(SCc2nnc(-c3ccccc3[N+](=O)[O-])o2)n1,3.2µM*,2.6µM*,21µM*,1.4µM*,1.1µM*
COc1ccc(/C=C/c2cc(C(=O)O)c3ccccc3n2)cc1,?,-15%,0.067µM*,?,nt
Clc1ccc(CSc2ccc(-c3cccs3)nn2)cc1,nt,nt,0%,nt,nt
Cc1cccc(C)c1NC(=O)C1=C(O)c2ccccc2N(C)S1(=O)=O,-3%,-4%,-1%,-3%,3%
COc1ccc(NC(=O)COC(=O)c2c3c(nc4ccccc24)CCCC3)cc1Cl,-12%,-16%,11µM*,1%,-15%
CC(C)CCN1C(=O)c2ccc(C(=O)Nc3ccccc3C(=O)O)cc2C1=O,0%,4%,21µM*,4%,nt
Cc1c(-c2nnc(SCC(=O)Nc3ccc(Cl)cc3)o2)nnn1-c1ccc(F)cc1,nt,nt,-3%,nt,nt
Cc1ccc(S(N)(=O)=O)cc1NC(=O)/C=C/c1ccc2c(c1)OCO2,3%,1%,24µM*,-1%,-5%
Cc1ccc(/C=C2/Sc3ccc(C(=O)N4CCN(c5ccccn5)CC4)cc3NC2=O)cc1,-2%,-4%,13µM*,-5%,nt
COc1cccc(OCc2nc3ccccc3n2CCOc2cccc(C)c2)c1,nt,nt,-18%,nt,12%
O=C(Nc1ccc2c(c1)OCO2)Nc1ccccn1,0.89µM*,?,12µM*,2.8µM*,nt
CN(C)c1ccc(/C=C2/SC(=O)N(CCN=C3NS(=O)(=O)c4ccccc43)C2=O)cc1,?,12%,-13%,?,nt
CCN(C(=O)c1ccco1)c1nnc(-c2ccc(OC)cc2)s1,1.8µM*,?,0.95µM*,?,13µM*
O=C(Nc1cccc(F)c1)Nc1ccccn1,2.8µM*,26%,13µM*,3.2µM*,23%
C/C(CC(=O)Nc1ccccn1)=N\NC(=O)c1ccc(C)cc1,-4%,3%,-14%,1%,-7%
COc1ccc([C@H]2c3cc(OC)c(OC)cc3C[C@@H](C)[C@@H]2C)cc1OC,nt,nt,nt,nt,13%
COc1ccc(N2C(=O)Cc3cc(OC)c(OC)cc3C2c2ccc(F)cc2)cc1 (stereo not drawn),nt,nt,6%,nt,4%
CCOc1ccc(C(=O)Nc2ccccc2OCc2cc(=O)n3ccccc3n2)cc1,nt,nt,-19%,nt,nt
COc1ccc(C)cc1NC(=O)CSc1nc(=O)n(Cc2ccccn2)c2c1CCC2,nt,nt,-7%,nt,nt
SMILES,Rab9 promoter act,ELG1 genotoxic,FLuc counter,NPC1 promoter act,SMN2 splice up
Cc1cccc(-c2noc(-c3cc4ccccc4oc3=O)n2)c1,2.8µM*,?,1.3µM*,3.2µM*,?
Cc1ccc(C(=O)OCC(=O)NCCC2=CCCCC2)s1,-5%,-1%,-10%,1%,13%
COc1ccccc1NC(=O)c1csc2c1CCCC2,-1%,0%,19µM*,0%,-18%
COc1ccc(CCNC(=O)c2ccc3c(c2)nc2n3CCCCC2)cc1OC,nt,nt,-20%,nt,nt
O=C(/C=C/c1ccc(S(=O)(=O)NCc2ccco2)cc1)NCc1ccccc1Cl,8%,2%,-1%,-5%,nt
O=C(Nc1cccc(NC(=O)c2ccco2)c1)c1ccc2c(c1)OCO2,-5%,0%,15µM*,3%,3%
